Measurements: the supplement of paper PMC3724861
Only a selection was taken, and hits are over-represented in it overall. The true hit rate is not given. Values without a mark were called inactive.

test system: T1, Caupolican (Caup) homeodomain DNA-binding domain; experiment: PBM E-score (8-mer, recovered from the published 9-mer minima) (E-score (dimensionless, -0.5 to 0.5)); Drosophila protein; higher = stronger relative binding preference, active = 0.31 or more
T1 sequence: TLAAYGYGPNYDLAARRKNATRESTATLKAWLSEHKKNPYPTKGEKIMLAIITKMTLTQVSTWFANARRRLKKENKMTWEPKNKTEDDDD
Procedure: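 Protein binding microarray (PBM): in vitro transcribed/translated Caupolican (Caup) homeodomain DNA-binding domain (residues 214-303) applied at 100 nM to a universal 8-mer PBM array (Agilent AMADID 015681). The 8-mer enrichment score (E-score, range -0.5 to 0.5) was computed, and each 9-mer score is the minimum E-score of its two constituent 8-mers. The E-score is the same for a 9-mer and its reverse complement; 0.31 is the stated binding threshold.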

Row | Sequence | PBM E-score
1 | GTTTGTCA | 0.187
2 | GTCGGCCA | -0.0886
3 | ATGTTAAT | 0.352 (active)
4 | AGTAGTAA | 0.168
5 | GACAAGTA | 0.355 (active)
6 | GTATGTAA | 0.369 (active)
7 | ACATGCTA | 0.352 (active)
8 | CGAACATC | 0.279
9 | ATACACAC | 0.256
10 | AAGCACTG | 0.0317
11 | CGCTAGAC | -0.0864
12 | GTTTCAAA | 0.0987
13 | AAGTCAGG | -0.109
14 | TACAAGCA | ≥ 0.384 (active)
15 | ACTACAGG | 0.199
16 | GATGTCTA | 0.23
17 | AACAAACC | 0.161
18 | AACCAACT | 0.143
19 | GGACATAA | 0.211
20 | CTTTGACA | 0.223
21 | GTCATTTA | 0.184
22 | GAAACCCA | 0.0044
23 | ACTTGTTA | 0.368 (active)
24 | CATTACAG | 0.226
25 | CACTGATG | 0.107

Row | Sequence | PBM E-score
26 | CGTGTAAG | 0.333 (active)
27 | AATGTAAT | 0.303
28 | CTAGCGTA | -0.0972
29 | AAGAACAA | 0.259
30 | AATACACA | 0.311 (active)
31 | ACTGATCC | 0.062
32 | ACTCTCGC | -0.115
33 | TAGCGGGA | -0.169
34 | CGTACACA | 0.255
35 | AGATGCTA | 0.0221
36 | AGCCTGGG | -0.123
37 | ATCAGCTC | 0.00528
38 | GTATAAAA | 0.116
39 | ACGTGTCA | ≥ 0.374 (active)
40 | CCTGTTCA | 0.15
41 | GGACAACC | 0.169
42 | AACTATCT | 0.0956
43 | GGCTTGCA | -0.0355
44 | AAGTAGCG | -0.0607
45 | GCCACCAC | -0.199
46 | ACAAATGG | 0.193
47 | ATTGTTCC | 0.112
48 | ATAACCGC | 0.0257
49 | AAAGGTGC | -0.0982
50 | ACCTTGTC | 0.306

Row | Sequence | PBM E-score
51 | ATAGTACC | 0.134
52 | GGCTAGGA | -0.114
53 | ATAGCCTC | -0.0831
54 | AACCATGT | 0.347 (active)
55 | AGTATACA | 0.309
56 | CGCGCTAG | -0.142
57 | ATGTTCGG | 0.244
58 | CCCGTGTC | 0.145
59 | CCCAGCAG | -0.201
60 | CCTCTGGA | -0.169
61 | CTTACACA | 0.201
62 | CTAACATC | 0.208
63 | GACAAGGA | 0.314 (active)
64 | AGATGTCC | 0.234
65 | CCTCTGCC | -0.243
66 | ACAACAGC | 0.214
67 | CTCCAACC | -0.171
68 | AGAACATC | 0.235
69 | AACATGAG | 0.351 (active)
70 | AAAACAAT | 0.177
71 | GCAGTCGA | -0.135
72 | AGTATCAA | 0.148
73 | CTACACAA | 0.288
74 | CTAGGGCC | -0.235
75 | GCATGTCC | 0.31 (active)

Row | Sequence | PBM E-score
76 | ACAACAAA | 0.323 (active)
77 | CGACCTCC | -0.138
78 | ATAATCAG | 0.101
79 | ATAGCCAT | 0.0738
80 | GCAAGTGC | -0.0754
81 | ATAGTACG | 0.0984
82 | AACATCTA | 0.252
83 | GTGTCGCA | 0.176
84 | CTACATGC | 0.369 (active)
85 | TAAGTACA | 0.332 (active)
86 | CTGTGAAG | -0.0616
87 | AGGGCCGC | -0.251
88 | ACACCCGC | -0.0419
89 | GAGGGAGA | -0.155
90 | GACTCAAC | 0.0307
91 | AGGTTATA | 0.0929
92 | GGTGGTTA | 0.0166
93 | ACGTACAC | 0.333 (active)
94 | AGATGCAC | -0.00186
95 | CGCATGTC | 0.348 (active)
96 | TCTACACA | 0.157
97 | CCCGCTAA | -0.182
98 | CTAACAAC | 0.278
99 | TGTTAACA | 0.371 (active)
100 | GGGTACAA | 0.242

Row | Sequence | PBM E-score
101 | CTTGTTTA | 0.254
102 | CAGCACGG | -0.0332
103 | CAATGACA | 0.293
104 | CGCCCATA | -0.126
105 | ACAACCAG | 0.249
106 | TAACTAAA | 0.109
107 | GCATCTAC | 0.0527
108 | ATGACAGA | 0.22
109 | CATATACA | 0.298
110 | TCATTAAA | 0.143
111 | ATAACTTG | 0.197
112 | AGTACATC | 0.342 (active)
113 | CGACATCC | 0.134
114 | CCGCGGCA | -0.192
115 | CTAACACA | 0.276
116 | AGGGTTGG | -0.0294
117 | ACATAAAG | 0.215
118 | CGGTCTTA | -0.00157
119 | AAGTGAGA | -0.0758
120 | CACTTGTA | 0.318 (active)
121 | ACGACATC | 0.26
122 | CTAGAATC | 0.0169
123 | GCTGTACC | 0.0813
124 | AGATTAGG | 0.00061
125 | AGCTGTAA | 0.166

Row | Sequence | PBM E-score
126 | ACTAGTGA | 0.113
127 | ACCGTGTC | 0.312 (active)
128 | ACCATGAA | 0.0242
129 | AATGTTCC | 0.2
130 | TACAGAGA | 0.12
131 | GCGTGTAC | 0.367 (active)
132 | CCCTCTAG | -0.126
133 | CAAACTGC | -0.0256
134 | ACCCGTAT | 0.0244
135 | ATTGTCAC | 0.224
136 | ATATGATG | 0.183
137 | CGACAACC | 0.186
138 | CCTATGTA | 0.318 (active)
139 | CATACTGC | -0.0312
140 | GCACATCA | 0.0977
141 | ATACATAT | 0.344 (active)
142 | CAATGCTG | -0.0134
143 | GAGATGCA | -0.024
144 | GAACACGA | 0.32 (active)
145 | ATGGGAAG | -0.07
